Assay results published in the OligoGym collection.

Target: SYTL4
Assay: pooled miR-30 sensor sort-seq; sequence = guide strand
Details: shRNA
Note: reference of the scale not given here.

Row | Sequence | sensor-assay potency score (higher = more potent)
1 | TAATCCTTTTCTCATCTGCTTT | -1.12
2 | TTTCATGTACCACATCTTCTGG | -0.423
3 | TTCATGTACCACATCTTCTGGG | 0.0201
4 | TTATCCAGAGAGTCTCTCCTGG | -0.0866
5 | TTCAACTCTATTTCCTTGGCGC | 0.409
6 | TTTGGGAGCAGACATCTTCTTC | -0.722
7 | TTAGTGTACTCTGAAGGCCTGA | -0.464
8 | TAGTGGATTAACAGTGTCCCGC | -0.966
9 | TTTCTTCAACTCTATTTCCTTG | -0.969
10 | AACACTGAGAATCAAATCCTTT | -1.16
11 | TTCTTTAGTCGCCTAATCCTTT | -1.13
12 | TCATGTACCACATCTTCTGGGC | 0.653

Target: TAAR8
Assay: as above
Details: shRNA

Row | Sequence | sensor-assay potency score (higher = more potent)
13 | TAATATATCAACTGTATACGGT | -0.194
14 | TATAAGAAAAATCTTACTGTAA | -0.203
15 | TAATGGTTGATGAACTAGCCTT | -0.64
16 | TTTAGCTATAAGAAAAATCTTA | -0.583
17 | TTAGCTATAAGAAAAATCTTAC | -0.74
